High-throughput results from PubChem BioAssay.
Shown are actives, neighbours in structure and some others; about 2.9% of the full set was active somewhere.
ADAM17 inh = inhibits human ADAM17; AID 720648; 370,000 tested, 0.83% active; P78536; inhibition, % at 6.95 µM; recombinant ADAM17, EDANS/DABCYL FRET peptide cleavage;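 active = inhibition above the mean of compounds lying between control limits plus 3 SD, set per campaign, cut at about 8.5% in these data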
PLCb3 inh = PLC-beta3 (human) inhibition, primary screen; 370,000 tested, 0.18% active; Q01970; AID 720704; Purified PLC-beta3, fluorogenic substrate, fluorescence; inhibition, % at 12.2 µM; in the data active = inhibition above about 11%
Target sequence (Q01970 whole entry, looked up): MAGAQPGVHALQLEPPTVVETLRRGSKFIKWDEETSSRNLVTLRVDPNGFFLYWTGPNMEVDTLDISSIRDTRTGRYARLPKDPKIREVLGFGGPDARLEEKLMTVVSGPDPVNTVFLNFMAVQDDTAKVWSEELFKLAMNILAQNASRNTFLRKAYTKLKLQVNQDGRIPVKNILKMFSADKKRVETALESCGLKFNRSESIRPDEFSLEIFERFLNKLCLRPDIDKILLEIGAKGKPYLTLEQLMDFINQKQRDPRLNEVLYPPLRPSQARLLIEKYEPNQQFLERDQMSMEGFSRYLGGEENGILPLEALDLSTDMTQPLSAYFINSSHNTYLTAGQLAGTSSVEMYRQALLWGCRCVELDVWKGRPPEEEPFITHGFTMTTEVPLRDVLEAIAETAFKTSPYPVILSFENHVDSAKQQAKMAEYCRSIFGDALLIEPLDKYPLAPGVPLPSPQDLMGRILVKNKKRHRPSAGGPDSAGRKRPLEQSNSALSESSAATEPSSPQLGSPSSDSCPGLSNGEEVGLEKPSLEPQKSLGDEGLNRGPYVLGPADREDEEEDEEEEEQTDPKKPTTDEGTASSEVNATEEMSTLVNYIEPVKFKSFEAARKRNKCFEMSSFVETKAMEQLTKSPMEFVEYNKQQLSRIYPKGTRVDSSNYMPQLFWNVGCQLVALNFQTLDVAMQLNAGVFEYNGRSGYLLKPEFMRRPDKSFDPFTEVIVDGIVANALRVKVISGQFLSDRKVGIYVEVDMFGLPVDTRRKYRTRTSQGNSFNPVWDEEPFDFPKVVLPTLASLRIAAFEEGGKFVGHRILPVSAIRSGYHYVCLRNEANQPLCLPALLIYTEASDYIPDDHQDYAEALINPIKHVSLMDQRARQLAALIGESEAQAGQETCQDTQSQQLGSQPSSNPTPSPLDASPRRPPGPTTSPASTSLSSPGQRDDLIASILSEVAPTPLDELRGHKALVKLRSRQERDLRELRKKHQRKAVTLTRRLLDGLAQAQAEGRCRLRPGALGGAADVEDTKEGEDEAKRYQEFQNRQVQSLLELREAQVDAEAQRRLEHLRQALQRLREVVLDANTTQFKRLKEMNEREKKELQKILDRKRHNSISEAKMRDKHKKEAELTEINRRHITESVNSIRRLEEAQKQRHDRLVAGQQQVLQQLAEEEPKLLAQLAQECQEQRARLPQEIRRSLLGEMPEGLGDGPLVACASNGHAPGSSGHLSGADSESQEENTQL
ADAM10 inh = inhibits human ADAM10; AID 720582; 370,000 tested, 0.62% active; recombinant ADAM10, EDANS/DABCYL FRET peptide cleavage, 3 h; O14672; inhibition, % at 7 µM;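 active = inhibition above a per-campaign cutoff equal to the mean of compounds falling between control-based bounds plus 3 SD, cut at about 20% in these data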
KLK7 zymogen act = activators of human kallikrein-7 zymogen. activation, % at 7 µM. 370,000 tested, 0.9% active. purified proKLK7, EDANS-DABCYL substrate fluorescence; 100% is mature enzyme control, 0% vehicle. AID 652039;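 active = activation above the mean of all tested compounds plus 3 SD, computed per campaign excluding outliers beyond control limits, cut at about 13% in these data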
PLCg1 inh = inhibitors of human phospholipase C gamma1 | P19174 | inhibition, % at 12.2 µM | 370,000 tested, 0.84% active | purified PLC-gamma1, fluorogenic substrate, fluorescence; in the data active = inhibition above about 9.5%
ADAM10 confirm = confirmation of inhibitors of human ADAM10; ADAM10 QFRET peptide cleavage, EDANS fluorescence; AID 743208; 2,100 tested, 1% active; inhibition, % at 6.95 µM; shares compounds with ADAM10 inh;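 active = inhibition above about 20% chosen separately for each screening run, limit read from the data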
ADAM17 counter = ADAM17 inhibition, counter-screen for ADAM10 exosite hits. shares compounds with ADAM10 inh. ADAM17 QFRET peptide cleavage, EDANS fluorescence. inhibition, % at 6.95 µM. 2,100 tested, 0.5% active;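 active = mean triplicate inhibition above the solvent-only control wells' mean plus 3 SD, cut at about 12% in these data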
ADAM10 counter = ADAM10 inhibition, counter-screen for ADAM17 exosite hits. recombinant ADAM10, EDANS/DABCYL FRET peptide cleavage, 3 h. 2,900 tested, 47% active. inhibition, % at 6.95 µM. shares compounds with ADAM17 inh;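 active = mean inhibition over the triplicate runs exceeds the activity threshold set in the earlier primary screen, cut at about 20% in these data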
ADAM17 confirm = human ADAM17 inhibition, confirmation; recombinant ADAM17, EDANS/DABCYL QFRET peptide cleavage; shares compounds with ADAM17 inh; inhibition, % at 6.95 µM; 2,900 tested, 65% active;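 active = mean inhibition across replicates above the hit cutoff set in the primary screen, cut at about 8.5% in these data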
A number is an active result; 0 = inactive; - = no result given.

SMILES | ADAM17 inh | PLCb3 inh | ADAM10 inh | KLK7 zymogen act | PLCg1 inh | ADAM10 confirm | ADAM17 counter | ADAM10 counter | ADAM17 confirm
CCS(=O)(=O)c1ccc2oc(Nc3ccc(C(C)(C)C)cc3)nc2c1 | 0 | 0 | 24 | 0 | 0 | 0 | 0 | - | -
CCCCC(=O)NC(c1ccc([N+](=O)[O-])cc1)c1c(O)ccc2ccccc12 (stereo not drawn) | 10.6 | 0 | 27.5 | 0 | 0 | 0 | 0 | 36.2 | 18.9
CC(=NNC(=O)CSc1nnc(-c2ccc(C(C)(C)C)cc2)n1-c1ccccc1)c1cccc2ccccc12 | 8.9 | 0 | 23 | 0 | 0 | 0 | 0 | 0 | 13
CCOC(=O)[C@]12CCCC=C1N(CCCOC)C(=O)[C@@H]2CC(=O)NCCCCc1ccccc1 | 0 | 0 | 0 | 0 | 0 | - | - | - | -
O=C(NC1CCCCN(Cc2ccc(Cl)cc2)C1=O)c1cccc([N+](=O)[O-])c1 (stereo not drawn) | 0 | 0 | 0 | 0 | 0 | - | - | - | -
Cc1ccn(CC(=O)N2CCCC(C(=O)c3cccc4ccccc34)C2)n1 (stereo not drawn) | 0 | 0 | 0 | 0 | 0 | - | - | - | -
Cc1ccnc(NC(=S)N2CC3CN(c4cccc(C(F)(F)F)c4)CC3C2)c1 (stereo not drawn) | 0 | 0 | 0 | - | 0 | - | - | - | -
CCc1ccc(CNCC(=O)N2CCC3(CC2)OCCO3)s1 | 0 | 0 | 0 | 0 | 0 | - | - | - | -
Cc1[nH]c2ccccc2c1CC(=O)Nc1ccc(Nc2ccccc2)cc1 | 0 | 0 | 0 | 0 | 0 | - | - | - | -
CCOc1ccc(C(=O)Nc2ccc3c(c2)OCCO3)cc1OC | 0 | 0 | 0 | 0 | 0 | - | - | - | -
Cc1ccc(NC(=O)COC(=O)/C(=C/c2cccs2)c2cccs2)cc1S(=O)(=O)N(C)C | 15 | 0 | 24 | 0 | 0 | 0 | 0 | 0 | 13
O=C(OCC(=O)c1c[nH]c2ccccc12)c1cccc(S(=O)(=O)N2CCCCCC2)c1 | 12 | 0 | 27 | 0 | 0 | 0 | 0 | 0 | 8.7
CC(=O)c1cc(-c2ccc(Cl)c(Cl)c2)c(=O)n2c1CCC2 | 0 | 0 | 0 | 0 | 0 | - | - | - | -
CN(Cc1ccccc1)c1ccc(C(CC(N)=O)NC(=O)c2ccc(Br)cc2)cc1[N+](=O)[O-] (stereo not drawn) | 15.4 | 0 | 38.1 | 0 | 0 | 0 | 0 | 21.1 | 12.8
COc1ccc(-c2n[nH]c(C)c2-c2cnn(-c3ccccc3)c2)c(O)c1 | 15 | 0 | 30 | 0 | 0 | 0 | 0 | 23 | 14
COC(=O)C1=C(C)N(Cc2ccc(C(F)(F)F)cc2)C(=NCc2ccc(C(F)(F)F)cc2)NC1c1ccccc1 (stereo not drawn) | 0 | 0 | 0 | 0 | 0 | - | - | - | -
COc1ccc(N=C2SC(CC(=O)Nc3cccc(Cl)c3)C(=O)N2Cc2ccco2)cc1 (stereo not drawn) | 13.9 | 0 | 21.2 | 0 | 0 | 0 | 0 | 23.2 | 15.7
CCc1nnc(NC(=O)Cc2sc(C)nc2-c2ccc(C)cc2)s1 | 0 | 0 | 0 | 0 | 0 | - | - | - | -
CCOC(=O)COc1ccc2ccccc2c1/C=C/[N+](=O)[O-] | 0 | 0 | 0 | 0 | 0 | - | - | - | -
CCc1ccc(N2CC(C(=O)OCC(=O)NNC(=O)c3ccccc3)CC2=O)cc1 (stereo not drawn) | 0 | 0 | 0 | 0 | 0 | - | - | - | -
CC(=O)c1cccc(NC(=O)c2cc(-c3ccco3)nc3ccccc23)c1 | 0 | 0 | 0 | 0 | 0 | - | - | - | -
CCc1cccc2c(C(=O)CN3C(=O)NC(C)(c4cccc5ccccc45)C3=O)c[nH]c12 (stereo not drawn) | 9.6 | 0 | 30 | 0 | 0 | 0 | 0 | 28 | 16
O=C(C(=Cc1ccc(F)cc1)c1ccccc1)c1ccc(O)cc1 | 9.6 | 0 | 24 | 0 | 0 | 0 | 0 | 27 | 11
Cc1nn(-c2ccc(F)cc2)c(Cl)c1C(=O)NCC1CCCO1 (stereo not drawn) | 0 | 0 | 0 | 0 | 0 | - | - | - | -
COc1ccc(C(=O)OCC(=O)NCc2ccco2)cc1S(=O)(=O)N1CCN(c2cccc(Cl)c2)CC1 | 17 | 0 | 29 | 0 | 0 | 0 | 0 | 28 | 18
SMILES | ADAM17 inh | PLCb3 inh | ADAM10 inh | KLK7 zymogen act | PLCg1 inh | ADAM10 confirm | ADAM17 counter | ADAM10 counter | ADAM17 confirm
N#Cc1ccc(NC(=S)N2CCC3CC2c2cc(-c4ccc5c(c4)OCO5)ccc23)cc1 (stereo not drawn) | 0 | 0 | 0 | 0 | 0 | - | - | - | -
C[C@H]1CN([C@@H](C)CO)C(=O)Cc2cc(NC(=O)CCN3CCOCC3)ccc2O[C@@H]1CN(C)Cc1ccc(Oc2ccccc2)cc1 | 0 | 0 | 0 | 0 | 0 | - | - | - | -
COc1ccc(OC)c(-n2c(-c3cc(-c4ccc(F)cc4)n[nH]3)n[nH]c2=S)c1 | 9.3 | 0 | 20 | 0 | 0 | 0 | 0 | 0 | 0
COCc1[nH][nH]c(=O)c1C=Nc1ccc(Cl)cc1 | 0 | 0 | 0 | 0 | 0 | - | - | - | -
Cc1cc(C(=O)COC(=O)CC2Sc3ccccc3NC2=O)c(C)n1-c1ccccc1 (stereo not drawn) | 17.8 | 0 | 27.6 | 0 | 0 | 0 | 0 | 20.8 | 11.9
Cc1ccccc1N=C(NOCc1ccc(Cl)cc1Cl)c1nonc1N | 9.6 | 0 | 20.3 | 0 | 0 | 0 | 0 | 32.8 | 23.9
CC(C)(C)OC(=O)N1CCC(NC(=O)c2nc[nH]c2C(=O)NCC(=O)OCc2ccccc2)CC1 | 8.7 | 0 | 23 | 0 | 0 | 0 | 0 | 0 | 0
C[n+]1cc(C(O)(c2ccccc2)c2ccccc2)n2ccccc21 | 0 | 0 | 0 | - | 0 | - | - | - | -
CCOC(=O)N1CCN(S(=O)(=O)c2ccc(C(=O)N(CCCN(C)C)c3nc4cc(OC)ccc4s3)cc2)CC1 | 0 | 0 | 0 | 0 | 0 | - | - | - | -
COc1cccc(C(O)c2nc(-c3ccc(F)cc3OC)cs2)c1 (stereo not drawn) | 11.2 | 0 | 30.5 | 0 | 0 | 0 | 0 | 0 | 8.8
O=C(Nc1ccccc1Oc1ccccc1)NC1CCCCN(Cc2ccc(Cl)cc2)C1=O (stereo not drawn) | 0 | 0 | 0 | 0 | 0 | - | - | - | -
CCc1nc2ccccc2c(C(=O)OCC(=O)Nc2ccc(S(=O)(=O)N3CCOCC3)cc2)c1C | 10.0 | 0 | 20 | 0 | 0 | 0 | 0 | 21 | 12
Cn1c2c(c(=O)n(C)c1=O)CS(=O)c1ccccc1N2 (stereo not drawn) | 0 | 0 | 0 | 0 | 0 | - | - | - | -
